Screening results from PubChem.
Tat export inh: E. coli Tat export inhibitors, primary screen, MC4100, TorA-mCherry reporter, fluorescence, single point | inhibition, % at 10 µM | 340,000 tested, 0.036% active;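 active = mean replicate inhibition at least 50% and at least half of replicates individually reaching 50%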;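 also: exported cargo escapes ClpAP degradation while cytoplasmic cargo is degraded and loses fluorescence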
AddAB inh: growth inhibition of E. coli expressing H. pylori AddAB, primary screen, AddAB inhibitor project, absorbance; inhibition, % at 11.9 µM; 330,000 tested, 0.29% active; AID 435030, 2010; in the data active = inhibition above about 12%
E coli growth-1: E. coli growth inhibition, primary screen, OD600; Escherichia coli growth, 23 h; stronger effect = lower value; OD600 absorbance (concentration not given with the values); 330,000 tested, 0.21% active; AID 1053175, 2014;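 active = OD600 absorbance below the run mean of sample wells minus 3.6 SD, in any replicate, cut at about 0.56 in these data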
PfHsp90 set2: growth inhibition of PfHsp90-expressing yeast, primary screen, antimalarial PfHsp90 inhibitor project, S. cerevisiae, BacTiter-Glo luminescence, single point, set 2; BacTiter-Glo ATP, 48 h; yeast lacking PDR1 and PDR3 efflux regulators; inhibition, % at 9.4 µM; 310,000 tested, 0.32% active; AID 504621, 2011;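 active = every replicate shows inhibition above about 80%, whatever the replicate mean, limit read from the data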
phage Ecoli inh: growth loss of phage-infected E. coli, primary screen, RecBCD inhibitor project, absorbance, with phage, HTS; inhibition, % at 11.9 µM; 360,000 tested, 0.26% active; in the data active = inhibition above about 11%
E coli growth-2: E. coli V3065 growth inhibition, primary screen, counter-screen for AddAB inhibitor project, absorbance, OD600. inhibition, % at 11.9 µM. 330,000 tested, 0.27% active. 18 h;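 active = inhibition above the campaign's mean inhibition across all tested compounds plus 3 SD, cut at about 9.9% in these data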;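 also: uninfected addAB+ strain grown without phage in ampicillin broth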
Numbers stand for hits; 0 = inactive; - = no result shown. This is a sample that favours compounds with a hit; in the whole collection about 0.69% have one here.

SMILES	Tat export inh	AddAB inh	E coli growth-1	PfHsp90 set2	phage Ecoli inh	E coli growth-2
O=C(NN=Cc1ccc(Br)o1)c1cccnc1	-	-	0	-	-	-
Cc1nn(-c2ccc(F)cc2)c(Cl)c1C=NNC(=O)c1ccc(O)cc1	-	-	0	-	-	-
Cc1ccc(Nc2c(-c3ccccn3)nc3cccc(C)n23)cc1	0	0	0.28	0	0	0
COc1ccccc1OCC(=O)NN=CC=Cc1ccc([N+](=O)[O-])o1	-	-	0.36	-	-	-
OC(c1cccc(F)c1)c1ncc(-c2ccc3ccccc3c2)[nH]1 (configuration not stated)	-	-	-	-	0	-
Br/C(C=NN1CCN(c2ccccc2)CC1)=C\c1ccccc1	-	-	0	-	-	-
CC(=O)Nc1cc2c(cc1[N+](=O)[O-])-c1ccccc1C2=NO	0	-	-	0	0	-
COc1cccc(N2CCN(C3CC(=O)N(c4ccc(F)c(Cl)c4)C3=O)CC2)c1 (configuration not stated)	0	0	0	0	0	0
CC(C)N1CCN(c2ccc(OC[C@H]3CO[C@](Cn4cncn4)(c4ccc(Cl)cc4Cl)O3)cc2)CC1	0	0	-	101	0	0
COc1ccc(S(=O)(=O)N(Cc2ccc(OC)c(OC)c2)Cc2ccco2)cc1	0	0	0	0	0	0
CN(CC1CCOCC1)C(=O)CC1C(=O)NCCN1CC=Cc1ccccc1 (configuration not stated)	-	-	0	-	-	-
CN(C)S(=O)(=O)c1ccc(NC(=O)c2ccc(Br)o2)cc1	0	0	0	0	-	9.8
C#CCOCCOCCOCCNc1nc(N2CCN(C(=O)C(CC(N)=O)n3cc(C(N)C(C)C)nn3)CC2)nc(N2CCN(C(=O)C(CCCN=C(N)N)n3cc(C(N)C(C)CC)nn3)CC2)n1 (configuration not stated)	-	-	0	-	-	-
CCCCCC(=O)N/N=C/c1ccc([N+](=O)[O-])o1	0	0	-	0	0	0
COc1cc([N+](=O)[O-])cc(C=NNC(=O)Cn2nccc2C)c1O	-	-	0	-	-	-
C(=NN=C1c2ccccc2-c2ccccc21)c1c[nH]c2ccccc12	0	-	-	131	0	-
COc1cccc(NC(=O)Nc2ccc(C)c(Cl)c2)c1	0	0	0	0	0	0
Oc1c(Br)cc(Br)c(/C=N/n2c(-c3ccccc3)n[nH]c2=S)c1Br	0	0	-	119	0	0
COc1ccc(C2=CC3=C(Br)C(=O)C(C)(OC(=O)C4CCCC4)C(=O)C3=CO2)cc1 (configuration not stated)	0	0	-	110	-	0
COCCCn1c(=C(C#N)C(=O)Nc2ccc(C(=O)O)cc2)sc(=Cc2cccc(OC)c2OC)c1=O	-	-	0	-	-	-
COc1cccc(C=NNC(=O)c2ccc(-c3ccccc3)cc2)c1O	-	-	0	-	-	-
O=C(Cc1ccc(Cl)cc1)NN1C(=O)c2ccccc2C1=O	0	0	0	0	0	0
Nc1cc2c(cc1[N+](=O)[O-])-c1ccccc1C2=NO	0	-	-	128	0	-
O=Nc1c(O)c2ccccc2c2ccccc12	0	0	0	111	11	0
COc1ccc(C2CC(=O)C=C(c3ccc4c(c3)OCO4)C2)cc1OC (configuration not stated)	-	-	0	-	-	-
SMILES	Tat export inh	AddAB inh	E coli growth-1	PfHsp90 set2	phage Ecoli inh	E coli growth-2
CC(C)CC(C(=O)O)N1C(=O)C2C3CC(C2C1=O)C1C(c2ccccc2)c2sc(=O)[nH]c2SC31 (configuration not stated)	0	0	0.51	0	0	0
CC(=O)SC(C[N+](=O)[O-])c1cn(C(C)=O)c2ccccc12 (configuration not stated)	0	0	-	124	0	0
N#CCC(=O)N1CC2(CC(c3cccc(NC(=O)COc4ccc(Cl)cc4)c3)=NO2)CC1C(N)=O (configuration not stated)	-	-	0	-	-	-
Oc1ccc(C=NN=C2c3ccccc3-c3ccccc32)c(O)c1	0	-	-	137	0	-
Cc1ccc(-c2nc3cccnc3s2)cc1NS(=O)(=O)c1ccc2c(c1)OCCO2	0	0	0	89	0	0
CC(C)NC(=O)N(C)CC1Oc2ccc(NC(=O)CCN3CCOCC3)cc2CC(=O)N(C(C)CO)CC1C (configuration not stated)	-	-	0	-	-	-
Cc1cccc2nc(-c3ccco3)c(Nc3ccccc3)n12	0	0	0	0	0	0
C=C(C)C1CC=C(C)C(=NNC(=S)Nc2ccccc2)C1 (configuration not stated)	-	-	0	-	-	-
COc1ccc(OC)c(C2C/C(=N/O)C(C)C(c3cc(OC)ccc3OC)N2)c1 (configuration not stated)	0	-	-	0	0	-
COc1cccc(/C=C/c2ccc3cccc(O)c3n2)c1	0	0	0	103	0	0
CCCNC(=O)c1nnsc1S(=O)(=O)c1ccc(Cl)cc1	0	-	0	105	0	-
S=C1SCN(Cc2ccccn2)CN1Cc1ccco1	0	0	0.52	0	0	0
Oc1c(Cl)cc(Cl)cc1C=NNC(=S)NC1CC2C=CC1C2 (configuration not stated)	-	-	0	-	-	-
O=C(CNC(=O)c1ccccc1)NN=Cc1ccc([N+](=O)[O-])s1	-	-	0	-	-	-
CCOC(=O)c1cc([N+](=O)[O-])c([N+](=O)[O-])cc1NC(C)=O	0	0	0	100	0	0
O=C1C=CC(=O)N1CCCCCCCCCCN1C(=O)C=CC1=O	0	-	0	107	0	-
O=c1cc(C=Cc2ccccc2)oc2c1ccc1ccccc12	-	-	0	-	-	-
O=[N+]([O-])c1ccc(O)c2cccnc12	0	0	0	0	0	0
COc1ccc(-c2sc3ccccc3c2/C=C/c2ccncc2)cc1	0	0	-	106	0	0
Nc1c(C(=O)O)sc2nc3c(cc12)CCCC3	-	0	0	-	0	0
COc1ccccc1C(=O)Nc1nc2ccccc2[nH]1	0	0	-	99	0	0
O=C1/C(=C/c2ccncc2)CCC/C1=C\c1ccncc1	0	-	0	102	0	-
CCN(CC)C1CC(=O)N(c2cccc(Cl)c2)C1=O (configuration not stated)	0	0	0	126	0	0
CN1CCc2nc3sc(C(=O)C45CC6CC(CC(C6)C4)C5)c(N)c3cc2C1	0	0	0	129	0	0
Cc1cccc(NC(=S)N/N=C/c2ccc([N+](=O)[O-])s2)c1	0	15	-	100	0	19
SMILES	Tat export inh	AddAB inh	E coli growth-1	PfHsp90 set2	phage Ecoli inh	E coli growth-2
COc1ccc(C=NNC(=S)Nc2ccccc2)cc1COc1ccccc1F	-	-	0	-	-	-
CC(=NNC(=O)c1ccoc1C)c1cccc(NC(=O)C(F)(F)F)c1	-	-	0	-	-	-
Cc1ccc(-c2csc(N=C(N)N)n2)c(C)c1	-	0	0.44	-	0	0
C[C@@]12C(=O)N(CC3CCCO3)CC(=O)N1C1c3ccccc3OCC1C2c1ccccc1 (some centres not stated)	-	-	0	-	-	-
COc1ccc(S(=O)(=O)NN=Cc2ccc3c(c2)OCO3)cc1	-	-	0	-	-	-
CC1=C(C(=O)OCc2ccccc2)C(/C=C/c2ccccc2)NC(=S)N1 (configuration not stated)	0	0	0	85	0	0
COC(=O)CCC(=O)OC1(C)C(=O)C2=COC(c3ccc(OC)cc3)=CC2=C(Br)C1=O (configuration not stated)	-	0	-	-	-	0
